# Bioassay records deposited in PubChem BioAssay by The Scripps Research Institute Molecular Screening Center.
# MITF inh: MITF inhibitors, primary screen, biochemical, AlphaScreen, human | hit rate 0.91% among 650,000 | AID 1259374, 2018 | inhibition, % at 2.6 µM | AlphaScreen MITF homodimerization, bead proximity signal | Microphthalmia-associated transcription factor (Homo sapiens), O75030; in the data active = inhibition above about 50%;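 also: 0% = vehicle wells with protein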
# TEAD-YAP block: TEAD-YAP interaction inhibition, primary screen, TEAD-YAP interaction inhibitor project, luminescence, HEK-TIYL cells. TEAD-Gal4/YAP UAS-luciferase luminescence. inhibition, % at 9.12 µM. hit rate 1.4% among 640,000. AID 1259422, 2018; in the data active = inhibition above about 32%;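 also: 0% = median of test compound wells and 100% = reference inhibitor wells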
# FBW7 act: FBW7 E3 ligase activators, primary screen, biochemical, AlphaScreen, human | F-box/WD repeat-containing protein 7 (Homo sapiens), Q969H0 | AlphaScreen FBW7–phospho-cyclin E peptide binding, activator screen | normalized activity (activation), % at 26.1 µM | hit rate 0.13% among 650,000 | AID 1259310, 2017; in the data active = normalized activity above about 1.9%;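 also: purified mutant Fbw7 with reduced substrate affinity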
# GPR151 ag: activators of human GPR151, primary screen, cell-based, PathHunter beta-arrestin, luminescence; activation, % at 11.2 µM; hit rate 1% among 650,000; PathHunter beta-arrestin GPR151 cells; G-protein coupled receptor 151 (Homo sapiens), Q8TDV0; AID 1508602, 2020; in the data active = activation above about 4.9%;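 also: 0% = median of compound wells and 100% = cells with positive control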
# Target sequence (Q8TDV0 whole entry, looked up): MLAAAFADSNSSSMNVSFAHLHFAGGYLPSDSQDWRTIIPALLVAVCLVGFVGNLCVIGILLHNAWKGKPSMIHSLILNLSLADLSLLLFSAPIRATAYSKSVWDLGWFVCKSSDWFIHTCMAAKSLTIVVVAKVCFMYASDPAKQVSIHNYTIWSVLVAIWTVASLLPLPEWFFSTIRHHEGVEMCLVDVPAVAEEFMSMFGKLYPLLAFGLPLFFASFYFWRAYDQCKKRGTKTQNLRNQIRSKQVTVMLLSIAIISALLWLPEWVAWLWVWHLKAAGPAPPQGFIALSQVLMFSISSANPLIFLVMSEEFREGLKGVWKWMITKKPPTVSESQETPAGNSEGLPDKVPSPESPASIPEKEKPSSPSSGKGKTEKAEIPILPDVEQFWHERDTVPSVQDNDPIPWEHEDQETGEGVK
# * marks the source's active call; other numbers are inactive results; ! = not active in a repeat. Only some compounds are listed: those with a hit (about 3.4% of all), similar ones and a draw of the others.
SMILES,MITF inh,TEAD-YAP block,FBW7 act,GPR151 ag
O=[N+]([O-])/C(=C/c1ccc2c(c1)OCCO2)c1ccccc1,9.0,65.2*,-0.1,-1.1
CC(C)OCCCNC(=O)c1cc2c(Cl)nc3ccccc3c2s1,22.4,-5.0,-0.1,0.1
CC(C)Oc1ccccc1NC(=O)c1ccccc1SCc1ccc(F)cc1,0.9,-3.3,-0.1,0.7
COC(=O)c1ccc2c(=O)n(CCc3ccc(OC)c(OC)c3)c(SCC(=O)Nc3ccc(C)cc3)nc2c1,1.4,-0.3,-0.2,-1.0
COc1cccc(CN2CCN(Cc3ccco3)CC2)c1OC,41.9,-6.9,-0.2,-2.0
Cc1nc(C)c(-c2ccc(SCC(=O)Nc3ccc([N+](=O)[O-])cc3)nn2)s1,2.5,47.4*,0.5,0.6
Oc1ccccc1CNCc1ccccn1,76.5*,-4.6,-0.6,-0.3
Cc1ccc(OCC(=O)Nc2nccs2)c(C)c1,4.8,93.3*,-0.3,-7.7
O=C(Cc1ccccc1)Nc1ccc(-c2nc3cc4ccccc4cc3[nH]2)cc1,-0.5,-65.1,0.4,1.4
Cc1ccc(-c2c(Nc3cccc(F)c3)c(=O)c2=O)cc1,8.7,49.7*,0.1,-0.3
CC(C)CCNC(=O)CN(C(=O)c1snc(C(N)=O)c1N)c1ccccc1F,2.5,-0.5,2.1*,1.1
CC1CCCN(C2=NC(=O)/C(=C\c3ccc(N(C)C)cc3)S2)C1 (configuration not stated),0.0,59.0*,0.0,-0.1
Cc1ccccc1C1(CC(=O)N(C)C(C)c2ccon2)CC(=O)N(Cc2cccnc2)C1=O (configuration not stated),18.6,3.6,0.5,0.2
CN(C)c1nc(N)nc(Cn2cnc(-c3ccc([N+](=O)[O-])cc3)c2)n1,0.6,-3.1,0.1,0.1
CSc1nc2sccn2c(=O)c1C(=O)NCC(F)(F)F,20.2,4.0,0.1,-0.6
O=C(CCCOc1ccccc1)Nc1ccc([N+](=O)[O-])cc1Br,-0.6,-1.2,-0.2,1.8
CN(C)C(CNC(=O)c1ccccc1Cl)c1ccccc1 (configuration not stated),9.1,-3.3,-0.1,2.1
Oc1c(C(Nc2cccc(C(F)(F)F)c2)c2ccccn2)ccc2cccnc12 (configuration not stated),51.0*,27.4,-1.1,3.4
COc1ccc(CN2CCN(C(=O)c3cccc(F)c3)CC2)cc1OC,31.2,-1.0,0.0,0.1
N#CC1=C(N)Oc2c(sc3ccccc23)C1c1ccccc1OC(=O)c1ccccc1Cl (configuration not stated),5.0,-3.3,0.2,1.2
COC(=O)c1sccc1NC(=O)c1ccccc1C,-1.3,-16.3,-0.1,-0.3
Oc1ccc(C2=Nn3c(nnc3-c3ccccc3O)SC2)cc1O,22.4,40.9*,0.1,3.1
O=C(NC1CCN(Cc2ccccc2)CC1)c1ccc(Cn2nnc3ccccc3c2=O)cc1,3.9,34.9*,0.0,-1.5
NS(=O)(=O)c1cccc2c1c([N+](=O)[O-])cc1[nH]c(=O)c(=O)[nH]c12,69.1*!,-2.1,0.8,-0.1
Cc1cc(=O)[nH]c(-n2nc(C)c(CCC(=O)NC(c3ccccc3)c3ccccc3)c2C)n1,16.0,20.0,-0.9,-0.9
SMILES,MITF inh,TEAD-YAP block,FBW7 act,GPR151 ag
CCOc1ccc(/C=C2\SC(N3CCOCC3)=NC2=O)cc1,7.9,8.0,2.3*,-0.4
O=c1oc2ccccc2cc1-c1cn(-c2ccc(F)cc2)c(=S)[nH]1,-10.7,71.8*,-0.1,-0.6
c1ccc2[nH]c(CNc3nc(Nc4ccc(-n5ccnc5)cc4)nc4c3ncn4-c3ccsc3)nc2c1,3.2,64.8*,-0.1,-1.6
CCC(CO)Nc1ccc2ncc(-c3ccco3)n2n1 (configuration not stated),19.5,33.4*,0.1,0.1
CC1(C)CC(=O)C(C(C2=C(O)CC(C)(C)CC2=O)c2ccccc2O)C(=O)C1 (configuration not stated),8.5,-4.2,0.4,0.0
CCOc1cc(/C=C2\SC(=S)N(c3ccc(NC(C)=O)cc3)C2=O)ccc1O,-3.7,6.3,-0.2,-0.1
Cc1ccc(S(=O)(=O)NNc2c(F)c(F)cc(F)c2F)cc1,3.4,2.9,0.0,0.9
Cc1ccccc1/C=C1\SC(=S)N(CCCC(=O)O)C1=O,-24.1,45.3*,-0.1,-2.3
COc1ccc(C(=O)c2ccc(Cl)c([N+](=O)[O-])c2)cc1,5.2,62.1*,-0.4,0.1
Cc1ccc(-c2nnc(SCC(=O)Nc3ccc(Br)cc3)nc2-c2ccc(C)cc2)cc1,-0.9,-9.8,-0.1,0.0
